# Hits are enriched below; roughly 1.7% of the tested compounds scored in any of these assays.
# PREPL inhibitor: PREPL enzyme inhibitors, primary screen, biochemical, fluorescence polarization. Prolyl endopeptidase-like (Homo sapiens), Q4J6C6. recombinant PREPL, fluorescence polarization activity-based probe. inhibition, % at 5.96 µM. 0.68% of 320,000 active. AID 2751, 2010; in the data active means inhibition above about 43%;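 further: 0% = enzyme with DMSO and 100% = wells lacking enzyme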
# p97 inhibitor: inhibitors of human p97 ATPase, primary screen, biochemical; recombinant p97 ATPase, Kinase-Glo ATP luminescence, 3 h; inhibition, % at 8 µM; 0.42% of 220,000 active; Transitional endoplasmic reticulum ATPase (Homo sapiens), P55072; in the data active means inhibition above about 15%;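 further: 0% = DMSO vehicle and 100% = wells lacking enzyme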
# LYPLA1 inh: LYPLA1 inhibitors, primary screen, counter-screen for PME1 inhibitor project, biochemical, fluorescence polarization, FP-Rh probe ABPP | recombinant LYPLA1 | inhibition, % at 5.9 µM | 0.16% of 320,000 active | AID 2174, 2009;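 active means inhibition above the mean of all tested compounds plus 3 SD, set per campaign, cut at about 14% in these data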;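 further: inhibitors block serine hydrolase probe labeling of LYPLA1 so polarization falls; 0% = enzyme with DMSO and 100% = wells lacking LYPLA1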
# Hck Nef HTS: inhibitors of Nef-activated human Hck kinase, primary screen, biochemical, Z-Lyte FRET, 384-well, Hck-YEEI; AID 463187, 2010; inhibition, % at 20 µM; Tyrosine-protein kinase HCK (Homo sapiens), P08631; 0.68% of 220,000 active; Recombinant Hck-YEEI plus Nef, Z-Lyte FRET kinase assay;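 active means Hck-Nef kinase inhibition above about 50%, limit read from the data; inactive means inhibition below that limit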;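 further: 0% = DMSO with Hck plus Nef and 100% = Hck alone without Nef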
# Target sequence (P08631 whole entry, looked up): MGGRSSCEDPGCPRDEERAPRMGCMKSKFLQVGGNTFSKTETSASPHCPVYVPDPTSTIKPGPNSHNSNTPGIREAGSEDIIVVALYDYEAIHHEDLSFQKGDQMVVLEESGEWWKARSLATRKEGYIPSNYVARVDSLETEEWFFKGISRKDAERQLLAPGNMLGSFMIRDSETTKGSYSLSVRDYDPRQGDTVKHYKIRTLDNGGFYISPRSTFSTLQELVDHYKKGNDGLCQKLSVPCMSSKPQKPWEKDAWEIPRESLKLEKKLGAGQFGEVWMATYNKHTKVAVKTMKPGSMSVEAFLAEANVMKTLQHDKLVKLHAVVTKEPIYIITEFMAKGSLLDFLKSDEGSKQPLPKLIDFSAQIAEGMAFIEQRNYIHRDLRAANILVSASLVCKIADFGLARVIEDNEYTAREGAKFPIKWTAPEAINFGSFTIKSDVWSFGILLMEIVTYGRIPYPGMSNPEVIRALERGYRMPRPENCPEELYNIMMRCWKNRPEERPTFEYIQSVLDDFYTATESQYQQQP
# Rin1 Abl inh: inhibitors of Rin1-Abl protein binding, primary screen, biochemical, TR-FRET; Tyrosine-protein kinase ABL1 (Homo sapiens) + Ras and Rab interactor 1 (Homo sapiens), …; inhibition, % at 7.35 µM; 0.4% of 360,000 active; AID 588664, 2011; in the data active means inhibition above about 5%, passing the limit was not always enough
# LYPLA2 counter: LYPLA2 inhibitors, primary screen, counter-screen for PME1 inhibitor project, biochemical, fluorescence polarization, FP-Rh probe ABPP; 0.38% of 320,000 active; inhibition, % at 5.9 µM; recombinant LYPLA2;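 active means inhibition above the screen-wide mean plus 3 SD, limit set per campaign, cut at about 26% in these data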;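 further: 0% = LYPLA2 with DMSO and 100% = wells lacking LYPLA2 enzyme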
# LYPLA2 confirm: LYPLA2 inhibitors, retest, confirmation, counter-screen for PME1 inhibitor project, biochemical, fluorescence polarization, FP-Rh probe ABPP; 72% of 1,100 active; shares compounds with LYPLA2 counter; inhibition, % at 5.9 µM; AID 2232, 2010; recombinant LYPLA2;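 active means mean inhibition across replicates above the hit cutoff set in the primary screen, cut at about 26% in these data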;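 further: blocked labeling of the enzyme by serine hydrolase FP-Rh probe lowers polarization; 0% = enzyme with DMSO and 100% = wells lacking LYPLA2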
# LYPLA2 ABPP: LYPLA2 inhibitors in proteome, late-stage follow-up, gel-based competitive ABPP, fluorescence, assay provider | shares compounds with LYPLA2 counter | rhLYPLA2 in mouse brain proteome, gel ABPP FP-Rh | inhibition, % at 20 µM | 30% of 150 active | AID 652029, 2013;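 active means inhibition of LYPLA2 enzyme probe labeling above about 50%, limit read from the data; inactive means inhibition below that limit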;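 further: loss of FP-Rh probe labeling of the LYPLA2 gel band measured as band density; 0% = DMSO only control band and 100% = blank gel background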
# An asterisk follows results filed as active; . = no result given.
SMILES,PREPL inhibitor,p97 inhibitor,LYPLA1 inh,Hck Nef HTS,Rin1 Abl inh,LYPLA2 counter,LYPLA2 confirm,others
O=C(CSc1nnc(-c2ccncc2)o1)Nc1cc(Cl)ccc1C(=O)O,11,.,.,.,1,.,.,
CCOC(=O)C1CCN(C(=O)c2ccc(CNS(=O)(=O)c3ccc(OC)cc3)cc2)CC1,-4,0,-2,7,3,26*,25,
CC(C)Nc1ncnc2c1ncn2[C@H]1CN(Cc2ccc(Cl)cc2)C[C@@H](CO)O1,.,.,.,.,6,.,.,
CC(=O)Nc1cccc(C(=O)OCC(=O)c2ccc(S(=O)(=O)N3CCCCC3)cc2)c1,5,.,8,.,0,66*,62*,
COc1cc(/C=C(/C#N)c2ccccc2)ccc1Oc1ccc([N+](=O)[O-])cn1,18,1,-6,1,0,31*,31*,
CCCCCNCc1ccc(Cl)cc1,4,-1,0,24,0,3,.,
CCCCCCCCOC(=O)CCc1c(C)[nH]c(=S)[nH]c1=O,9,-9,3,-1,-2,39*,30*,
CN(C)c1ccc(C(CNS(=O)(=O)c2ccc3ccccc3c2)c2c[nH]c3ccccc23)cc1 (stereo not given),33,5,-13,6,-2,-6,.,
COCC(=O)N/N=C\c1cccc(OC)c1OC/C=C/c1ccccc1,.,.,.,.,-1,.,.,
O=C(OCC(=O)N1CCc2ccccc21)c1ccccc1[N+](=O)[O-],4,.,-3,.,-2,49*,56*,
COC(=O)C1=CN(Cc2ccc(OC)c(OC)c2)C=C(C(=O)OC)C1c1cccc(OC)c1OC,12,.,0,.,-2,7,.,
O=C(COc1cc2oc(=O)cc(-c3ccccc3)c2cc1Cl)NCC1CCC(C(=O)O)CC1 (stereo not given),-6,.,-1,.,-1,42*,37*,
CC(C)(C)c1ccc(OCC(=O)NNC(=S)NC(=O)c2ccccc2[N+](=O)[O-])c(Br)c1,1,-9,4,-5,3,27*,.,
CC(=O)c1ccc(OCc2cc(C(=O)NC(C)c3cnn(C)c3)no2)cc1 (stereo not given),5,.,5,.,0,30*,22,
CCC(CC)=N/N=C/c1c(O)n(CC)c2cc(C3=NNC(=O)CC3)ccc12,4,-7,-1,3,-2,5,.,
COc1ccc(NC(=S)N2CCCC2c2ccc(OC)c(OC)c2)cc1 (stereo not given),11,2,-3,16,1,1,.,
Cc1nn(C)c(C)c1CN(C)C(=O)c1cc2n(n1)C(C(F)(F)F)CC(c1cccs1)N2 (stereo not given),24,4,-1,3,-2,26*,10,
O=C1CC(c2ccc(Cl)cc2)CC(O)=C1C=NCc1ccc(Cl)c(Cl)c1 (stereo not given),4,5,2,0,5,27*,58*,LYPLA2 ABPP=37
O=C(CNC(=O)c1ccc(S(=O)(=O)N2CCCC2)cc1)N/N=C/c1c(Cl)cccc1Cl,2,4,-2,-3,-1,26*,22,
Cc1ccc(NS(=O)(=O)c2ccc(-n3cccn3)cc2)nc1,15,.,3,.,0,4,.,
CCOC(=O)NC1=NCC(C)(C)S1,.,.,.,.,-1,.,.,
O=C1c2ccc(Oc3ccc4c(c3)C(=O)N(CCCCO)C4=O)cc2C(=O)N1CCCCO,-3,1,1,7,-2,29*,35*,
COc1ccc(CCNC(=O)CSc2nc3c(c(=O)n(C)c(=O)n3C)n2C)cc1OC,-5,2,-3,19,1,-4,.,
COc1ccccc1NC(=O)COc1ccc2c(c1)OCO2,-1,.,-4,.,0,-2,.,
Cc1ccc(C)c(S(=O)(=O)N2CCN(C(=O)CCc3c[nH]c4ccccc34)CC2)c1,35,.,0,.,2,-2,.,
SMILES,PREPL inhibitor,p97 inhibitor,LYPLA1 inh,Hck Nef HTS,Rin1 Abl inh,LYPLA2 counter,LYPLA2 confirm,others
Cc1ccccc1NC(=S)N(CCCN1CCOCC1)Cc1cccnc1,-1,5,-5,-10,3,-2,.,
Cc1nc2sc(C(c3ccc(Cl)cc3)N3CCN(c4ccccc4F)CC3)c(O)n2n1 (stereo not given),-2,0,5,0,-1,29*,30*,
COc1ccc(NC(=O)C2CC3CCC2C3)c(OC)c1 (stereo not given),8,.,-3,.,0,-6,.,
O=C(c1ccc(Cn2c(=O)[nH]c3ccccc3c2=O)cc1)N1CCN(c2ccc(F)cc2)CC1,-72,4,12,1,0,42*,35*,
CCCOc1ccc(C(=O)NNC(=S)NC(=O)c2ccccc2[N+](=O)[O-])cc1,13,.,-1,.,-4,27*,29*,
O=C(O)c1cc([N+](=O)[O-])ccc1Nc1ccccc1,17,5,-1,2,2,14,.,
Cc1ccccc1Sc1ccc([N+](=O)[O-])cn1,1,.,4,.,-2,34*,31*,
CCN(CC)CCCN=C1N[C@@H](c2cccc(C(F)(F)F)c2)C(C(=O)OC)=C(C)N1CC,18,.,.,.,1,.,.,
Nc1c(N=Nc2ccccc2F)c(=O)[nH]n1-c1ccccc1,23,-5,-1,-3,-2,1,.,
O=C(Nc1ccccc1Cl)c1c(F)c(F)c(F)c(F)c1F,5,4,2,1,-2,-2,.,
CCc1ccccc1N(CC(=O)NC1CCCC1)C(=O)CNC(=O)c1cccs1,2,.,-2,.,-1,-3,.,
Cn1c(=O)c2c(ncn2CC(=O)N/N=C/C(Cl)=C/c2ccccc2)n(C)c1=O,11,4,8,-1,-3,32*,22,
O=C1CCC/C(=N/NC(=O)c2ccc(CN3c4cccc5cccc(c45)S3(=O)=O)cc2)C1,-4,-2,-4,3,-2,57*,67*,
N/C(=N\O)c1cn(Cc2ccccc2Cl)c2ccccc12,8,.,0,.,1,1,.,
CCCCC1=CC2=CC(=O)C(C)(OC(=O)CC)C(=O)C2=CN1C(CO)CO (stereo not given),-1,.,2,25,2,-1,.,

# Compound activity: PubChem, several laboratories
